Measured values reported in PubChem BioAssay (NCATS).
Records with an inconclusive call do not appear. Calls of active or inactive are those of the source. Calls come from the whole dose curve; as a rule, active = well fitted curve in the direction sought with a large enough effect; inconclusive = small, poorly fitted or top-dose-only effect, or another doubt; inactive = no such curve, though single readings can be large; an effect the other way counts as inactive or inconclusive.

Assays:
[1] = target: Cellular tumor antigen p53 (Homo sapiens) (UniProt P04637); experiment: Primary qHTS for small molecule compounds that upregulate eGFP-tagged delta133p53alpha (in N-terminal) cells. (AID 2060322); conditions: NCI-H358 eGFP-delta133p53alpha fluorescence, 24 h; activation: stronger effect = higher value;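 note: cells pre-induced with doxycycline then dosed without doxycycline; 0% = DMSO vehicle and 100% = reference activator; nearly all actives have a fitted effect of over 75% in size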
Summary of the method: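 NCI-H358 cells pre-induced 24 h with 10 ng/ml doxycycline for eGFP-delta133p53alpha, plated dox-free and exposed 24 h at 37C to titrated compounds. Fixed, Hoechst-stained; gated GFP peak intensity by laser scanning cytometry, normalized to DMSO (0%) and 57.5 uM 5-azacytidine (100%).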

[2] = target: Aldehyde dehydrogenase, mitochondrial (Homo sapiens) (UniProt P05091); experiment: qHTS for Inhibitors of the Aldehyde Dehydrogenase Family (ALDH2) Primary screen (AID 2061308); conditions: ALDH2 enzyme inhibition qHTS, 1536-well; series mostly up to 56 µM;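 note: plate controls were vehicle for no effect and reference inhibitor for full effect; nearly all actives have a fitted effect of over 55% in size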
[3] = target: Retinaldehyde dehydrogenase 3 (Homo sapiens) (UniProt P47895); experiment: qHTS for Inhibitors of the Aldehyde Dehydrogenase Family (ALDH1A3) Primary screen (AID 2061315); conditions: ALDH inhibition qHTS; series mostly up to 56 µM;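 note: plate controls were DMSO vehicle for no effect and reference inhibitor for full effect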

Cellular tumor antigen p53 (Homo sapiens), sequence (P04637 whole entry, looked up): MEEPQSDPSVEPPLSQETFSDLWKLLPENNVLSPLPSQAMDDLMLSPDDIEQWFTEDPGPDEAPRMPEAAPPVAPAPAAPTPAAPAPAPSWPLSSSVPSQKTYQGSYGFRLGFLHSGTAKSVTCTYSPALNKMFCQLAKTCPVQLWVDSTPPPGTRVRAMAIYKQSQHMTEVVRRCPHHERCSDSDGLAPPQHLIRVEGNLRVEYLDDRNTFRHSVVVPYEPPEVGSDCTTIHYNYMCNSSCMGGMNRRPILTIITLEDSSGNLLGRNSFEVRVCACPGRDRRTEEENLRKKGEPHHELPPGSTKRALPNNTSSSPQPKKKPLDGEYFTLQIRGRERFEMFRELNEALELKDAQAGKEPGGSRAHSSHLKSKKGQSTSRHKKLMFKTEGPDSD

C/C=C/C=C/C=C/C(=O)OC1C=C2C(O)OC(=O)[C@]2(O)[C@@]2(C)CCCC(C)(C)[C@H]12 (stereo not given in full)
inactive: activation [1] -2.29% | Potency [2] | Potency [3]

Cc1nc2c(C(F)(F)F)cccc2nc1-c1ccc(-c2cccc(S(C)(=O)=O)c2)cc1
inactive: activation [1] -2.68% | Potency [2] | Potency [3]

C=CCC/C=C/C#CCCCCCCCC[C@H]1C(=O)O[C@H](C)[C@@H]1O
inactive: activation [1] 8.4% | Potency [2] | Potency [3]

C=CC(C)(O)CC/C=C(/C)COC(=O)C(C)C1CCC(C)(C=C)O1 (stereo not given)
inactive: activation [1] 5.36% | Potency [2] | Potency [3]

C=C1CC/C=C(/C(=O)O)CCC2C1CC2(C)C (stereo not given)
inactive: activation [1] -4.58% | Potency [2] | Potency [3]

CC(C)CCC[C@@H](C)[C@H]1CC[C@H]2[C@@H]3CC(=O)[C@H]4C[C@@H](O)CC[C@]4(C)[C@H]3CC[C@]12C
inactive: activation [1] -7% | Potency [2] | Potency [3]

C[C@@H]1C[C@H](C)CN(CCC(=O)Nc2ccc(Br)cc2)C1
inactive: activation [1] 13.4% | Potency [2] | Potency [3]

CCOc1ncc(S(=O)(=O)N2CCN(CC)CC2)cc1-c1nc2c(CC)n(CCOC)nc2c(=O)[nH]1
inactive: activation [1] -9.07% | Potency [2] | Potency [3]

C=C1C[C@]23C[C@H]1CC[C@H]2[C@@]1(C)CCC[C@@]2(C)C(=O)O[C@@H]([C@@H]3O)[C@@H]12
inactive: activation [1] 12.2% | Potency [2] | Potency [3]

CCc1c(-c2ccccc2)c(-c2ccccc2)nn1-c1ccccc1-c1cccc(OCC(=O)O)c1
inactive: activation [1] 13% | Potency [2] | Potency [3]
